From PubChem BioAssay AID434970 (Sanford-Burnham Center for Chemical Genomics, 2010) come the findings set out here.

Each structure is given as a SMILES string. The whole screen tested about 11,000 compounds, of which about 310 (2.8%) were called active. No stated cut-off is given here; in the data, active means activity change below about -85%; inactive means the rest. Only a selection was taken, and actives are over-represented in it overall.

This assay relates to intestinal alkaline phosphatase [Mus musculus]. Briefly: activators of mouse IAP, confirmation, biochemical, luminescence, single concentration (AID 434970). The following applies: purified mouse IAP, CDP-Star luminescence, 30 min, at 10 µM; activation factor: measured here: IAP activation factor, stronger effect = higher value; activity change, negative = activation: stronger effect = lower value.
On to `CCOC(=O)c1cnn(-c2ccc(Cl)cc2)c1C1CCN(C(=O)OC(C)(C)C)CC1`, for which the activation factor was 1.12 and the activity change, negative = activation was -12.1% (inactive).

As for `CCOc1ccc(N2CC(C(=O)NCCCN3CCOCC3)CC2=O)cc1` (centres undefined), the activation factor amounted to 0.917 and the activity change, negative = activation is 8.3% (inactive).

Take `OC[C@@H]1[C@@H](c2ccccc2)C(c2ccccc2)=NN1c1ccccc1`: the activation factor is 2.15 and the activity change, negative = activation was -115% (active).

For the compound `COC(=O)CC1C(=O)NCCN1C(=O)Nc1ccccc1` (centres undefined), the activation factor was determined as 0.938 and the activity change, negative = activation is 6.25% (inactive).

`Cc1cc2nc(C)n(CCCNC(=O)Nc3cccc4ccccc34)c2cc1C`: the activation factor is 2.18 and the activity change, negative = activation was -118% (active).

Take `O=C(CCn1cnc2ccccc2c1=O)Nc1cccc(Cl)c1`: the activation factor amounted to 1.01 and the activity change, negative = activation was -1.4% (inactive).

On to `O=C(NCCNS(=O)(=O)c1ccccc1)c1cc(OCC(F)(F)F)ccc1OCC(F)(F)F`, for which the activation factor turned out to be 1.09 and the activity change, negative = activation was -9.5% (inactive).

For `O=C(NCC1CCN(c2ccc(S(=O)(=O)N3CCOCC3)cc2)CC1)Nc1ccccc1`, the activation factor came out at 1.77 and the activity change, negative = activation was -77.3% (inactive).

Regarding `COc1ccc(CCn2c(C)cc(C(=O)CSc3nnc(N)s3)c2C)cc1`, the activation factor came to 0.959 and the activity change, negative = activation was 4.1% (inactive).

For the compound `COc1ccc(N2C(=O)CCC(C(=O)NCc3cccnc3)C2c2ccc(OC)c(OC)c2)cc1` (centres undefined), the activation factor is 0.977 and the activity change, negative = activation was 2.3% (inactive).

For `CC(=O)Nc1ccc(-n2cnnn2)cc1`, the activation factor is 1.04 and the activity change, negative = activation was -3.5% (inactive).

As for `S=C(NCc1cccnc1)Nc1cc(Cl)cc(Cl)c1`, the activation factor turned out to be 1.38 and the activity change, negative = activation is -38.4% (inactive).

As to `COc1cccc(-c2sc3cc(OC)c(OC)cc3c2-c2ccc(OCCN3CCCCC3)cc2)c1`, the activation factor came to 1.01 and the activity change, negative = activation is -0.55% (inactive).

In the case of `CC(O)c1nc2ccccc2n1Cc1nnc(-c2ccc(Cl)cc2)o1` (centres undefined), the activation factor was 0.857 and the activity change, negative = activation was 14.3% (inactive).

`CCS(=O)(=O)n1nc(-c2ccccc2)nc1N`: the activation factor is 0.926 and the activity change, negative = activation was 7.4% (inactive).

As for `CCOn1c(=O)c(-c2ccc(Cl)cc2)[n+]([O-])c2ccccc21`, the activation factor amounted to 0.944 and the activity change, negative = activation was 5.65% (inactive).

In the case of `C#CCOCCOCCOCCNc1nc(N2CCN(C(=O)CCCCCCCCCCNC(=O)[C@@H](CCSC)n3cc(CCO)nn3)CC2)nc(N2CCN(C(=O)CCCCCCCCCCNC(=O)[C@H]([C@@H](C)CC)n3cc(CCCCCN)nn3)CC2)n1`, the activation factor amounted to 7.35 and the activity change, negative = activation is -635% (active).

Consider `O=C(Nc1ccccc1N1CCN(c2ccccc2)CC1)C12CC3CC(CC(C3)C1)C2`, for which the activation factor is 0.927 and the activity change, negative = activation is 7.25% (inactive).

With `O=C(CCCc1ccccc1)Nc1ccnn1C1CCN(Cc2ccc(Cl)cc2)CC1`, the activation factor came to 2.18 and the activity change, negative = activation is -118% (active).

Take `CSc1ccc(CN2CCC(n3nccc3NC(=O)CCCc3ccccc3)CC2)cc1`: the activation factor was determined as 2.27 and the activity change, negative = activation is -126% (active).

Take `CCOC(=O)c1c(N)sc(C(N)=O)c1C`: the activation factor came out at 1.01 and the activity change, negative = activation was -0.6% (inactive).

Take `CC1CCCC(NC(=S)Nc2ccc(SC(F)F)cc2)C1C` (centres undefined): the activation factor stood at 2.09 and the activity change, negative = activation was -109% (active).

With `COc1ccc(NC(=O)C2CCCN2c2ccc(OC)c(OC)c2)cc1OC` (centres undefined), the activation factor was determined as 1.14 and the activity change, negative = activation was -14.2% (inactive).

In the case of `Cc1cccc(C2=NN(c3ccccc3)[C@H](CO)[C@H]2c2ccc(Cl)cc2)c1`, the activation factor was 1.89 and the activity change, negative = activation was -89.3% (inactive).

For `Cc1cc(C)c(S(=O)(=O)NNC(=O)C2CCN(Cc3ccccc3)CC2)c(C)c1`, the activation factor is 0.968 and the activity change, negative = activation is 3.2% (inactive).

Take `CCCCN1CC[C@@H]2C=CC[C@H](C(=O)OC)[C@@H]2C1=O`: the activation factor was 0.952 and the activity change, negative = activation is 4.85% (inactive).

For the compound `Cc1cccc(NC(=O)c2cn(-c3ccccc3)nc2-c2ccccc2)c1`, the activation factor was 1.64 and the activity change, negative = activation is -64% (inactive).

For the compound `COc1ccc(CCNC(=O)c2ccc(Cl)cc2)cc1`, the activation factor was 1.08 and the activity change, negative = activation was -8.2% (inactive).

Turning to `O=C(Nc1ccc(Cl)cc1F)c1cc(S(=O)(=O)N2CCCCC2)ccc1F`, the activation factor came out at 1.11 and the activity change, negative = activation was -11.5% (inactive).

Take `CC(C)[C@@H](CO)N(C)S(=O)(=O)c1ccccc1Br`: the activation factor was determined as 1.01 and the activity change, negative = activation is -0.85% (inactive).

`O=C(Cc1ccccc1)NC(NC(=S)Nc1cc(Cl)ccc1Cl)C(Cl)(Cl)Cl` (centres undefined): the activation factor is 0.912 and the activity change, negative = activation was 8.8% (inactive).

Take `CNC(=O)/C(C#N)=C/c1ccc(-c2ccc(OC)cc2[N+](=O)[O-])o1`: the activation factor came out at 0.891 and the activity change, negative = activation was 10.9% (inactive).

As to `COc1ccc(C)cc1NC(=O)C1C2C=CC(C2)C1C(=O)O` (centres undefined), the activation factor stood at 0.955 and the activity change, negative = activation was 4.55% (inactive).

As to `Cc1ccc(NC(=O)CNc2ccc(OC(C)C)cc2)cc1`, the activation factor was 0.9 and the activity change, negative = activation is 10% (inactive).

For `OC[C@@H]1[C@@H](c2ccccc2)C(c2cccc(Cl)c2)=NN1c1ccccc1`, the activation factor stood at 2.28 and the activity change, negative = activation was -128% (active).

As to `C[C@H](CO)N1C[C@H](C)[C@@H](CN(C)C(=O)Nc2ccccc2)Oc2ccc(NC(=O)Nc3ccc4c(c3)OCO4)cc2C1=O`, the activation factor was found to be 2.17 and the activity change, negative = activation was -117% (active).

Turning to `CCCCSCCCNC(=O)Nc1ccc(C)c(C)c1`, the activation factor came out at 1.25 and the activity change, negative = activation was -24.7% (inactive).

Regarding `Cc1ccc(S(=O)(=O)N(CC(=O)Nc2cccc(N(C)S(C)(=O)=O)c2)c2ccc(Cl)c(Cl)c2)cc1`, the activation factor was 1.73 and the activity change, negative = activation was -73.1% (inactive).

On to `O=C(c1ccc(F)cc1)N1CCN(c2cc(=O)[nH]nc2-c2ccccc2)CC1`, for which the activation factor was 1.17 and the activity change, negative = activation is -17.4% (inactive).

As for `Cc1ccccc1N(CC(=O)N1CCN(c2ccccc2)CC1)S(C)(=O)=O`, the activation factor came to 0.932 and the activity change, negative = activation was 6.8% (inactive).

On to `Cc1cccc(NC(=O)NCCc2c[nH]c3ccccc23)c1`, for which the activation factor was 1.72 and the activity change, negative = activation was -71.8% (inactive).

As for `O=C(Nc1ccc(Cl)cc1)Nc1ccc(Cl)c(Cl)c1`, the activation factor is 2.27 and the activity change, negative = activation was -127% (active).

Take `CCCNC(=O)c1ccccc1NC(=O)CN(c1ccccc1OCC)S(C)(=O)=O`: the activation factor worked out at 1.15 and the activity change, negative = activation is -15.4% (inactive).

Take `CC(=O)c1ccc(NC(=O)Nc2ccc3c(c2)N(C)C(=O)CS3)cc1`: the activation factor was found to be 1.28 and the activity change, negative = activation was -28.4% (inactive).

`COC(=O)c1c(N)n(CCCN2CCOCC2)c2nc3ccccc3nc12`: the activation factor amounted to 0.983 and the activity change, negative = activation is 1.65% (inactive).

With `Cc1ccc(C(C)NC(=S)NCc2ccc(F)cc2)c(C)c1` (centres undefined), the activation factor is 1.39 and the activity change, negative = activation was -38.5% (inactive).

For the compound `CCNC(=O)COc1cc(C)c(Cl)c(C)c1`, the activation factor came out at 1 and the activity change, negative = activation was -0.4% (inactive).

In the case of `O=C(Nc1cc(Cl)cc(Cl)c1)Nc1cnccn1`, the activation factor amounted to 1.97 and the activity change, negative = activation is -96.5% (active).

Turning to `CC(=O)c1ccc2c(c1)N(C)c1ccccc1S2`, the activation factor was found to be 0.875 and the activity change, negative = activation is 12.5% (inactive).

As for `COc1cc2oc(=O)cc(-c3ccc(-c4ccc(C)cc4)cc3)c2c(OC)c1OC`, the activation factor amounted to 0.934 and the activity change, negative = activation was 6.55% (inactive).

On to `CC/C(=N\n1nnnc1Nc1ccccc1)c1ccccc1`, for which the activation factor is 1.02 and the activity change, negative = activation was -2.45% (inactive).

On to `C#CCOCCOCCOCCNc1nc(N2CCN(C(=O)CCCCCCCCCCNC(=O)[C@@H](CCSC)n3cc(CCO)nn3)CC2)nc(N2CCN(C(=O)CCCCCCCCCCNC(=O)[C@H]([C@@H](C)CC)n3cc(CCCCN=C(N)N)nn3)CC2)n1`, for which the activation factor came to 22.1 and the activity change, negative = activation was -2110% (active).

Consider `O=C(Nc1ccccc1)Nc1cc(Cl)cc(Cl)c1`, for which the activation factor came to 3.41 and the activity change, negative = activation was -241% (active).

For the compound `CSc1nc2n(n1)C(c1cccc(F)c1)C(C(=O)Nc1ccc(C)cc1C)=C(C)N2` (centres undefined), the activation factor is 0.93 and the activity change, negative = activation was 6.95% (inactive).

With `CCN(CC(=O)NCc1ccc(F)cc1)Cc1nc2ccccc2c(=O)[nH]1`, the activation factor was determined as 1.14 and the activity change, negative = activation is -14.2% (inactive).

As for `COc1ccc(OC)c(NC(=O)Cn2c(=O)n(CC(=O)NCc3ccco3)c(=O)c3ccccc32)c1`, the activation factor is 0.997 and the activity change, negative = activation was 0.3% (inactive).

With `O=C(CCN1C(=O)c2ccccc2C1=O)NC(=S)Nc1cccc(Cl)c1`, the activation factor was 0.956 and the activity change, negative = activation was 4.4% (inactive).
